In the library only some 3.5% were active in any assay of this set; here they are far more common.
FadD28 FP inh – inhibitors of FadD28 bisubstrate probe binding, primary screen, biochemical, fluorescence polarization, single point; AID 588549, 2011; actives 0.22% (n = 360,000); inhibition, % at 12.5 µM; in the data active means inhibition above about 8.5%, passing the limit was not always enough
Mtb UGM inh – M. tuberculosis UGM enzyme inhibitors, primary screen, biochemical, fluorescence polarization, single point. purified UGM, fluorescence polarization probe displacement. inhibition, % at 10 µM. actives 0.06% (n = 320,000). AID 504406, 2011; in the data active means inhibition above about 10%, passing the limit was not always enough
Target sequence (P9WIQ1 whole entry, looked up): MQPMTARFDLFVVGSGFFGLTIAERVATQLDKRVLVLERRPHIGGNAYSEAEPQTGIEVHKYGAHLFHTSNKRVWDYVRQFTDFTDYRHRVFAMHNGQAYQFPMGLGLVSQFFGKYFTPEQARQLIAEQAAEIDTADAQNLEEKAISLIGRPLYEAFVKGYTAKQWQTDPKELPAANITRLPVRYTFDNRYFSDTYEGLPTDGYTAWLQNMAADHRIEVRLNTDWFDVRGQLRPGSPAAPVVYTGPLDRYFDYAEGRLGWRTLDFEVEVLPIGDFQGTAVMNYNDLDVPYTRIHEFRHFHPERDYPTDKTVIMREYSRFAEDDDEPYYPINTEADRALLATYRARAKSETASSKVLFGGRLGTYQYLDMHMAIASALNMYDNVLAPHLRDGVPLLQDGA
Mtb hypoxia inh – PubChem AID 1159583; M. tuberculosis hypoxia-regulated fluorescent reporter, fluorescence; actives 0.1% (n = 300,000); fluorescence inhibition, % (test concentration not listed); in the data active means fluorescence inhibition mostly above about 23%, no sharp cut-off; inactive means mostly below about 17%
Rv3671c inh – Rv3671c serine protease inhibitors, primary screen, biochemical, fluorescence polarization, M. tuberculosis H37Rv; inhibition, % at 5.96 µM; AID 2606, 2010; P9WHR9; actives 0.048% (n = 320,000); in the data active means inhibition above about 38%;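 further: extracellular domain of Rv3671c used as enzyme; 0% = enzyme with DMSO and 100% = no enzyme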
GDH-TPI inh – GDH-TPI coupling enzyme inhibitors, primary screen, artefact control for M. tuberculosis FBA inhibitor project, biochemical, absorbance, full deck | GDH-TPI coupled enzyme counterscreen, NADH absorbance | inhibition, % at 4.8 µM | actives 1.2% (n = 360,000); in the data active means inhibition above about 30%;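 further: 0% = DMSO wells and 100% = wells lacking the enzyme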
Mtb FBA inh – Mtb FBA enzyme inhibitors, primary screen, biochemical, fluorescence, strain H37Rv; Fructose-bisphosphate aldolase (Mycobacterium tuberculosis (strain ATCC 25618 / H37Rv)), …; inhibition, % at 1 µM; actives 2.3% (n = 360,000); purified M. tuberculosis FBA, fluorescence read-out; in the data active means inhibition above about 27%;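 further: 0% = vehicle and 100% = reference inhibitor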
Target sequence (P9WQA3 whole entry, looked up): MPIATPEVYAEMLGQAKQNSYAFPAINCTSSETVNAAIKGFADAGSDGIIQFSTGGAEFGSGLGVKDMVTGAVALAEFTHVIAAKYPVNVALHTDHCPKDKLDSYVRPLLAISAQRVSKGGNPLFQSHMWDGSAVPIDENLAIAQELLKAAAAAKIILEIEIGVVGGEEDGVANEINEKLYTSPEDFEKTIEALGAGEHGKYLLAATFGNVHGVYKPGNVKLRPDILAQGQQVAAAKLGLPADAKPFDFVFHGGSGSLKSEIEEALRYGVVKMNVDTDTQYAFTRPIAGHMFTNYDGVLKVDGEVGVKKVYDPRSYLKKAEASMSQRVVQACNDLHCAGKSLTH
The depositor's hits bear a star; . = no result given; + = active, no number.

SMILES | FadD28 FP inh | Mtb UGM inh | Mtb hypoxia inh | Rv3671c inh | GDH-TPI inh | Mtb FBA inh
CCCCNc1nc2ccccc2nc1NS(=O)(=O)c1ccc(F)cc1 | 0.0 | 2.2 | 15.5 | 6.5 | 20.0 | 9.6
Cc1cc(C)nc(NC(=O)c2cnc3sccn3c2=O)n1 | -4.4 | -1.7 | 5.7 | 3.9 | 45.7* | 3.9
Cc1ccc(N/N=C2/CCCNC2=O)cc1 | -2.5 | 0.4 | . | -2.6 | 9.2 | -1.1
Fc1ccc(C2=CC(c3ccco3)n3ncnc3N2)cc1 (stereo not given) | -2.0 | 2.2 | 7.8 | -2.7 | 18.6 | 113.3*
Brc1cc2c(cc1/C=N/Nc1nc(N3CCCC3)nc(N3CCOCC3)n1)OCO2 | -0.3 | -2.0 | . | 5.3 | 31.6* | -3.7
CCOc1ccc(/C=C2\SC(N3CCCCC3)=NC2=O)cc1 | -0.8 | 0.2 | 6.8 | 5.4 | 48.0* | 1.6
CCc1ccc(S(=O)(=O)Nc2ccc(-c3nc4cccnc4s3)cc2)s1 | -2.3 | -2.3 | 4.0 | -7.0 | 45.2* | +
S=C(NCc1ccco1)NN=Cc1ccccc1Cl | . | . | 5.0 | . | . | .
Cc1ccc(C)c(-n2c(C)cc(/C=N/NC(=O)c3c(C)nc4cc(C)ccn34)c2C)c1 | -1.8 | -3.3 | . | 10.3 | 38.8* | 2.0
C=CCc1cccc(C=NNC(=O)C[n+]2ccccc2)c1O | . | . | 2.4 | . | . | .
Cc1cccn2c(=O)c3cc(C#N)c(=NC(=O)c4ccncc4)n(CCCOC(C)C)c3nc12 | -1.2 | 4.3 | 1.3 | 5.5 | 4.7 | 10.6
C#CCOCCOCCOCCNc1nc(N2CCN(C(=O)C(CCCCN)n3cc(C(N)CO)nn3)CC2)nc(N2CCN(C(=O)C(CCCCN)n3cc(C(N)CC(C)C)nn3)CC2)n1 (stereo not given) | . | . | 8.0 | . | . | .
O=C1NCC(c2ccccc2)N(CCc2cccc3ccccc23)C1=O (stereo not given) | . | . | -5.3 | . | . | .
CCCc1cc(=O)oc2cc(OCC(=O)NCCN3CCOCC3)c(Cl)cc12 | 0.4 | . | . | . | 32.7* | 16.4
CC1CCN(Cc2c(C(=O)NN=Cc3cccc(C(F)(F)F)c3)nnn2-c2nonc2N)CC1 | . | . | -0.2 | . | . | .
NS(=O)(=O)c1ccc(CNC(=O)c2cc(-c3ccccc3)nc3ccccc23)cc1 | -8.6 | -0.9 | 10.5 | -5.8 | 15.2 | 0.5
Cn1ccc2c(-c3ccc(C(=O)O)cc3)cc3c(c21)C1CCC3O1 (stereo not given) | -4.2 | . | . | . | . | +
O=C(NN1C(=O)/C(=C/c2ccc(O)cc2)SC1=S)c1ccccc1O | 18.9* | -12.1 | 11.0 | -24.0 | 8.1 | -14.9
CC(=O)c1ccc(N2CCN(C(=O)C3(S(=O)(=O)c4ccc(Cl)cc4)CC3)CC2)cc1 | -2.5 | -1.3 | 2.5 | 3.2 | 34.0* | 2.9
Cc1ccc(C2Oc3ccccc3C3=C2C(c2cccs2)n2ncnc2N3)cc1 (stereo not given) | 0.3 | -0.7 | 5.3 | -1.5 | 6.3 | 2.9
CCCn1nc2cc(C(=O)N(CC)c3ccc(OC)cc3)ccc2c1OCC | -1.7 | 2.9 | 11.1 | -11.3 | 0.0 | 40.2*
CCOc1ccc(C(=O)Nc2nnc(NC(=S)Nc3ccccc3)s2)cc1 | -1.9 | 1.6 | . | -39.8 | 40.2* | -2.4
CCCCOC(=O)Nc1nnc(CCOCC)s1 | -2.5 | -0.9 | 8.1 | 3.0 | 46.8* | -0.4
CCOC(=O)C(=CNc1ccc(S(N)(=O)=O)cc1)C(=O)OCC | -4.0 | 1.2 | -0.1 | -0.6 | 40.5* | -0.8
CCOc1cc(C=C2C(=O)NC(=S)NC2=O)ccc1O | 1.6 | . | 16.1 | . | 33.6* | 1.3
SMILES | FadD28 FP inh | Mtb UGM inh | Mtb hypoxia inh | Rv3671c inh | GDH-TPI inh | Mtb FBA inh
COP(=O)(OC)c1nc(-c2ccc([N+](=O)[O-])cc2)oc1N1CCCCC1 | -1.5 | 1.4 | 4.9 | 1.2 | 7.9 | -2.6
NC(=O)COc1ccc(/C=C2\C(=O)ON=C2c2ccccc2)cc1 | -2.7 | -0.2 | 5.0 | 18.5 | -1.1 | -0.8
COc1ccc(N2C(=O)NC(=O)/C(=C/c3ccc([N+](=O)[O-])s3)C2=O)cc1 | 35.0* | 0.3 | 1.3 | -16.4 | 14.8 | -1.3
O=C(COc1ccc2c(c1)oc(=O)c1ccccc12)N[C@@H](Cc1ccccc1)C(=O)O | -6.1 | 4.2 | . | -11.1 | 8.8 | 115.5*
Cc1ccc(C(=O)Nn2c(O)c(C=C3N=c4ccccc4=N3)sc2=S)cc1 | 2.2 | -1.1 | 5.3 | -5.0 | 10.8 | -10.7
COc1ccc(C=Nn2c(-c3cc(C)[nH]n3)n[nH]c2=S)cc1OC | . | . | 6.3 | . | . | .
Cc1cc(C)n2cc(CSCc3ccccc3)nc2n1 | -2.6 | 1.2 | -5.8 | 5.4 | -0.9 | 159.6*
CCOc1cc(C=NNc2nncc(-c3ccccc3)n2)ccc1O | . | . | 4.8 | . | . | .
O=C(O)C1=CC(c2ccc(F)cc2)CC(OCc2ccc(CO)cc2)O1 (stereo not given) | . | . | -2.0 | . | . | .
COc1ccc2[nH]c(C(=O)N/N=C/c3ccccc3OC)cc2c1 | -1.9 | 0.4 | . | -10.6 | 38.1* | 5.2
COc1ccc(C(=O)Cn2c(C(=O)/C=C/c3ccccc3)nc3ccccc32)cc1 | -1.7 | 0.0 | 4.9 | -3.5 | 32.2* | -3.2
COc1c2ccoc2c(OC)c2oc(=O)ccc12 | -1.0 | -0.3 | . | -9.3 | 6.9 | 6.2
COc1ccc(/C=N/Nc2cc(=O)n(C)c(=O)n2C)cc1OC | 0.5 | 2.2 | . | -11.6 | 34.0* | 12.6
CC1(C)Cc2ccccc2C(NN=Cc2ccc([N+](=O)[O-])cc2)=N1 | . | . | 15.4 | . | . | .
O=C(CNC(=O)c1ccc(F)cc1)N/N=C/c1ccc(O)c([N+](=O)[O-])c1 | 0.2 | 0.9 | . | -4.0 | 36.7* | -2.9
C=C1CSc2nc(=O)c3c4c(sc3n21)CCC4 | -1.2 | 2.1 | 42.5* | -1.9 | 24.9 | 1.3
CN(C)c1ccc(NC2=C([N+](=O)[O-])CS(=O)(=O)C2)cc1 | 0.6 | -0.8 | 2.5 | -6.7 | 34.2* | -2.1
COc1ccc(CSCC(=O)NN=Cc2ccccc2O)cc1 | . | . | -4.6 | . | . | .
CCCC(=O)Nc1cc(-c2cn3cccnc3n2)ccc1OC | -4.9 | 0.7 | 1.0 | 4.2 | 16.8 | 19.0
O=C(Nc1sccc1C(=O)NCc1ccco1)c1cccnc1 | -0.8 | 0.8 | 4.1 | -1.2 | 32.2* | 0.7
COc1ccc(C2C=C(c3ccc(C)cc3)Nc3ncnn32)cc1 (stereo not given) | -5.1 | . | 16.2 | . | 3.8 | +
S=c1[nH]nc(-c2ccccc2Cl)n1N=C/C=C/c1ccco1 | . | . | 5.1 | . | . | .
CCOC(=O)c1cccc(S(=O)(=O)N(CCO)Cc2cc3cc(OC)c(OC)cc3[nH]c2=O)c1 | 0.0 | 0.3 | 2.0 | -4.1 | 27.4 | 0.8
CON=CCC(=O)Nc1ccc(F)cc1F | . | . | 6.8 | . | . | .
CC(C)NC(=O)NC(=O)CSc1nnc(COc2ccccc2F)n1C(C)C1CC2CCC1C2 (stereo not given) | -1.9 | . | 4.4 | -3.6 | -2.0 | 1.9
O=C(N/N=C/c1c(O)n(CCc2ccccc2)c(=O)[nH]c1=O)c1ccccc1O | 0.6 | 1.4 | -0.9 | 2.6 | 20.2 | 14.1
CN1CCN(C(=O)C2=CC(c3ccc(C(F)(F)F)cc3)CC(OCc3ccc(CO)cc3)O2)CC1 (stereo not given) | . | . | 3.6 | . | . | .
COc1ccccc1-n1c(N)c(C(=O)NCC2CCCO2)c2nc3ccccc3nc21 (stereo not given) | 0.8 | 4.4 | -3.6 | -0.3 | -2.3 | 113.2*
Cc1c(Cc2ccccc2)c(NCCCO)n2c(nc3ccccc32)c1C#N | -2.9 | 0.3 | . | 6.2 | 9.0 | 11.5
